The campaign covered roughly 5,500 compounds. About 2,000 (36%) were called active. About 18% were inconclusive and are not listed. No stated cut-off is given here; in the data, active means normalized growth mostly below about 0.91 (no sharp cut-off); inconclusive means no clear call, values can overlap the other calls; inactive means mostly above about 0.92. Some of the results follow.
Experiment: chemical genetic growth profiling, strain panel (AID 1159580);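 further: tested at 20 µM; growth read once vehicle control cultures reached saturation at 30 °C; 1 = growth at the plate median or of vehicle wells; lower values mean less growth of the strain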
Details: S. cerevisiae deletion strains, growth OD

Measured: normalized growth

N#CCC(=O)Nc1ccccn1
inactive: locus YAL013W, strain DEP1, active compounds read low 1.02 | locus YBR229C, strain ROT2, active compounds read low 0.964 | locus YDL101C, strain DUN1, active compounds read low 1.04 | locus YDR150W, strain NUM1, active compounds read low 1.01 | locus YEL061C, strain CIN8, active compounds read low 1.01 | locus YGR078C, strain PAC10, active compounds read low 1.02 | locus YHR030C, strain SLT2, active compounds read low 1.24 | locus YHR087W, strain rtc3, active compounds read low 0.986 | locus YJR043C, strain POL32, active compounds read low 1.01 | locus YJR075W, strain HOC1, active compounds read low 1 | locus YKL190W, strain CNB1, active compounds read low 1 | locus YLR039C, strain RIC1, active compounds read low 1.01 | locus YLR058C, strain SHM2 (second series), active compounds read low 0.995 | locus YLR085C, strain ARP6, active compounds read low 1.06 | locus YLR262C, strain YPT6, active compounds read low 0.989 | locus YML094W, strain GIM5, active compounds read low 1.02 | locus YMR219W, strain ESC1, active compounds read low 0.992 | locus YMR263W, strain SAP30, active compounds read low 1.01 | locus YNL153C, strain GIM3, active compounds read low 1.04 | locus YNL298W, strain CLA4 (second series), active compounds read low 1.06 | locus YNL322C, strain KRE1, active compounds read low 1.01 | locus YNR030W, strain Alg12, active compounds read low 1.07 | locus YOL006C, strain TOP1, active compounds read low 1.07 | locus YPL055C, strain LGE1, active compounds read low 1.04 | locus YPL241C, strain CIN2, active compounds read low 1.04 | locus YPR135W, strain CTF4, active compounds read low 1.2

From PubChem BioAssay AID1159580 (chemical genetic matrix, 2015)
